Test results as given in PubChem BioAssay AID488969 (Vanderbilt High Throughput Screening Facility, 2010).
The full ranking holds about 110,000 compounds; the median of “z-score” is about -0.1, and the highest 2% start at about 2. This is one part of a sample in which the highest values are shown more often than they occur. The source made the active and inactive calls.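 The calls were made as follows: active = z-score in the third read window above 3 or below -3; inactive = the rest.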

target: Metabotropic glutamate receptor 8 (Rattus norvegicus) (UniProt P70579); assay: rat mGluR8 modulators via GIRK flux, primary screen, cell-based, thallium flux, HTS (AID 488969); conditions: HEK293 rat mGluR8, GIRK (G protein-gated inwardly rectifying potassium channel) thallium flux, FluoZin2; at 10 µM; stronger effect = higher value; submaximal glutamate (EC20) added with thallium
Sequence (P70579 whole entry, looked up): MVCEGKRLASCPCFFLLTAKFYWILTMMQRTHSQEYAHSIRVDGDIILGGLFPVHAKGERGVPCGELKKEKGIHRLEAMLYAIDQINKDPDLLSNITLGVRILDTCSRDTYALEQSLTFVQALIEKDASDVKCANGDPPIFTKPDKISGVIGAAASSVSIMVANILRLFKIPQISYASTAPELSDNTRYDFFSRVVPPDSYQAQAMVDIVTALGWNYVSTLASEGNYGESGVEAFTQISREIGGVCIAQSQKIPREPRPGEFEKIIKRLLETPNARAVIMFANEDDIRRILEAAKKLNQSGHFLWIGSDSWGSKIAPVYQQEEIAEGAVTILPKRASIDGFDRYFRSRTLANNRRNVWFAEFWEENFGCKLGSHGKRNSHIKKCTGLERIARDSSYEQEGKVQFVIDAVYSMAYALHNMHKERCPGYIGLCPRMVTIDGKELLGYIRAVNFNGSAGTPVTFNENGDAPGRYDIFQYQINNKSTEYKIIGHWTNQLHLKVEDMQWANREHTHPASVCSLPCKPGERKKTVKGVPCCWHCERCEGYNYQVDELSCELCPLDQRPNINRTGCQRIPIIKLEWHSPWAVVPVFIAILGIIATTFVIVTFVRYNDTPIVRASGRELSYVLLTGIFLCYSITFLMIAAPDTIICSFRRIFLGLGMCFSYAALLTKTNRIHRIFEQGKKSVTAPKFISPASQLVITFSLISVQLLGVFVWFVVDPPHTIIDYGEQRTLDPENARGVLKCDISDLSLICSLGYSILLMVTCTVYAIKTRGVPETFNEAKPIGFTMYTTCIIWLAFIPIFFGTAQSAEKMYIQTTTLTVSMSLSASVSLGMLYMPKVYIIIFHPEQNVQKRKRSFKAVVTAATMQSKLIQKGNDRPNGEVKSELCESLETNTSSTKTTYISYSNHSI

Structure (SMILES)	z-score
COCCn1c(=S)[nH]c2cc(C(=O)N3CCC(C(N)=O)(N4CCCCC4)CC3)ccc2c1=O	-0.286
O=C(NCc1cn(-c2ccccc2)nc1-c1ccccc1)c1cccc([N+](=O)[O-])c1	-0.314
Cc1ccccc1C(=O)NC(=S)NCCc1ccccc1	6.68 (active)
COc1cccc(C(=O)Nc2c(F)c(F)c(F)c(F)c2F)c1	-0.711
CCCCSc1nnc(-c2cc3c(C(F)(F)F)nn(C)c3s2)n1C	-0.355
CCOc1cc(CNCCSc2nnnn2C)cc(Br)c1OCc1ccccc1F	0.196
CCOC(=O)c1cn2nc(-c3ccc(OCC)cc3)cc2nc1C1CCN(C(=O)OC(C)(C)C)CC1	-0.13
O=S(=O)(Nc1ccc(Cc2ccncc2)cc1)c1cccs1	-0.0895
COC(=O)c1cccc(CSc2nc3ccccc3[nH]2)c1	0.475
COc1ccc(S(=O)(=O)N(C)CC(=O)Nc2ccc(C(F)(F)F)cc2)cc1Cl	1.57
Cc1cc2nnc(SC(C)C)n2c2ccccc12	-1.9
CCN1C(=O)/C(=C\N(C)C)NC1=S	-0.121
CC(=O)Nc1ccc(NC(=O)CSc2ccc(C(F)(F)F)cc2[N+](=O)[O-])cc1	-0.252
CCCC1CC(CSC(=N)N)OC1=O (configuration not stated)	-0.478
N#Cc1c(-n2cccc2/C=N/O)sc2c1CCCC2	-0.27
COc1ccc(OC)c(/C(O)=C/C(=O)C(=O)Nc2cc(C)cc(C)c2)c1	0.571
N#C/C(=C\c1ccccc1)C(=O)Nc1cc(S(=O)(=O)N2CCOCC2)ccc1N1CCCC1	-0.0157
O=C(COc1cc(O)c2c(=O)cc(-c3ccccc3)oc2c1)c1ccccc1	0.0143
O=C(Nc1ccccc1)c1cccc(C(F)(F)F)c1	-0.053
COc1ccc(C2CC(=O)C=C(NCCC(C)C)C2)cc1 (configuration not stated)	0.226
COc1ccccc1N1CCN(C(=O)CCCN2C(=O)c3cccc4cccc(c34)C2=O)CC1	-0.334
COc1ccc(OCCCN2CCCCCC2)cc1	8.02 (active)
O=C(CSc1nc2c(sc3ccccc32)c(=O)n1CCO)NCC1CCCO1 (configuration not stated)	0.0816

Structure (SMILES)	z-score
C=C(C)C(C)(C#CCN1CCCC1)OC(C)=O (configuration not stated)	-0.061
CC1(C)CC(=O)c2sc(NC(=O)CN3C(=O)CCC3=O)nc2C1	2.59
CC(C)NC(=O)c1cc2cc(Br)ccc2oc1=O	-0.497
CC(C)CCn1c(C(C)O)nc2ccccc21 (configuration not stated)	-0.257
O=C1CSC(=S)N1CC1CCCO1 (configuration not stated)	-0.08
O=C(Nc1ccc([N+](=O)[O-])cn1)c1cc(-c2cccc(Cl)c2)nc2ccccc12	-0.658
N#Cc1c(-c2ccc(C(F)(F)F)cc2)cc(-c2ccccc2)[nH]c1=S	1.24
COCCNC(=O)CN1C(=O)CSc2ncccc21	3.57 (active)
Cc1ccc(C(O)CN2C3=NCCCN3c3ccccc32)cc1 (configuration not stated)	1.16
FC(F)(F)c1ccc(CSc2nccn2-c2ccccc2)cc1	0.167
O=[N+]([O-])c1cc(/C=N/N2CCN(c3ccccc3)CC2)ccc1Cl	2.02
COC(=O)N/N=C/c1ccc([N+](=O)[O-])o1	-0.0263
Cc1ccc(OCCN2CCN(CC(O)Cn3c4ccccc4c4ccccc43)CC2)cc1 (configuration not stated)	0.113
CC(OC(=O)CN1C(=O)C2CCCCC2C1=O)C(=O)Nc1ncc(Cl)cc1Cl (configuration not stated)	0.031
O=C(CSc1ccc(Cl)cc1)N1CCN(c2ncc(C(F)(F)F)cc2Cl)CC1	-0.0561
O=C(NNC(=O)C1CCN(Cc2ccccc2)CC1)c1cccc(Cl)c1	0.0829
CN(C)C(=S)Nn1c(-c2ccccc2)nc2ccccc2c1=O	-0.411
O=C(Nc1cc(Cl)ccc1Oc1ccccc1)c1ccc(F)cc1	-0.256
CCCCOC(=O)c1ccc(NC(=S)NC(=O)c2c(Br)c(C)nn2C)cc1	4.24 (active)
O=C(O)C1CC=CCC1C(=O)NCc1ccc2c(c1)OCO2 (configuration not stated)	-0.618
OC(COCC(F)(F)C(F)(F)C(F)(F)C(F)F)Cn1c2ccccc2c2ccccc21 (configuration not stated)	0.164
CC(NS(=O)(=O)c1ccc(CCC(=O)NCc2cccnc2)cc1)c1ccccc1 (configuration not stated)	0.0386
CCOC(=O)c1c(NS(=O)(=O)c2ccc(Br)cc2)sc2c1CCC2	16.1 (active)

Structure (SMILES)	z-score
Cc1ccc(NC(=O)COC(=O)/C=C/c2ccco2)cc1S(=O)(=O)N(C)C	1.23
Cn1cnnc1SC(C(=O)Nc1ccc(F)cc1)c1ccccc1 (configuration not stated)	-0.0653
CC1CCN(C(=S)NCCc2ccccc2)CC1	-0.0312
O=C(N/N=C/c1c[nH]c2ccccc12)C1CC1(c1ccccc1)c1ccccc1 (configuration not stated)	-0.618
CCOC(=O)C1=C(CC)Nc2ccccc2N=C1NC(=O)Nc1ccccc1OC	0.249
CCc1ccc(NC(=O)c2cc(C)on2)cc1	-0.546
COC(=O)c1ccc2c(=O)n(CC3CCCO3)c(=S)[nH]c2c1 (configuration not stated)	7.72 (active)
COc1cccc(N(C(=O)Cn2nnc(-c3ccc(C)o3)n2)C(C(=O)NC(C)(C)C)c2cccs2)c1 (configuration not stated)	0.439
COc1c2occc2c(OC)c2c(=O)cc(C(F)(F)F)oc12	2.92
COc1ccc([C@@H]2Sc3cc(OC)ccc3N(CCN(C(C)C)C(C)C)C(=O)[C@H]2OC(C)=O)cc1	2.62
O=C(c1ccc(F)cc1)N1CCN(c2ncccn2)CC1	-0.204
Fc1cccc2sc(Nc3nnc(-c4ccccc4)o3)nc12	17.1 (active)
CC1=NN(C(=O)COc2ccccc2C)C(O)(c2ccc(Cl)cc2)C1 (configuration not stated)	-0.867
COc1ccc(C(C)=O)cc1CN1C(=O)C(C)N(c2ccc(C)cc2)C1=O (configuration not stated)	-0.0103
CCCc1cc(-c2n[nH]c(=S)n2CC(C)C)cs1	4.16 (active)
CC(C)(C)CC(=O)NC(=S)Nc1ccccc1C(F)(F)F	0.863
O=C(NC(NC(=S)Nc1ccccc1C(=O)O)C(Cl)(Cl)Cl)c1ccco1 (configuration not stated)	-0.106
CCOC(=O)c1ccc(NC(=O)CN2C(=O)CNC2=O)cc1	-0.263
CCOC(=O)c1c(NC(=O)C2CCCO2)sc(C(N)=O)c1C (configuration not stated)	-0.0328
COC(=O)c1ccc(N2C(=O)CC(SCCN)C2=O)cc1 (configuration not stated)	-0.299
Cc1sc2nc(C3CCCCC3)nc(SCC(=O)N3CC(=O)Nc4ccccc43)c2c1C	-0.0509
CN(C)c1cccc(N=C2C=C(N3CCOCC3)CC(C)(C)C2)c1	2.3
CCc1cccc(NC(=O)Cn2cc3c(n2)CCCC3)c1	0.22

Structure (SMILES)	z-score
CC(C)[C@H](NC(=O)OC(C)(C)C)c1nnc(SCC(=O)Nc2ccc(Br)cc2)o1	-0.355
O=C(CC(NC(=O)c1ccccc1)c1ccccc1)Nc1cccc2ccccc12 (configuration not stated)	-0.0391
CCc1nc(C)ccc1OC(=O)C12CC3CC(CC(C3)C1)C2	0.238
COc1cc(OC)cc(-c2nnc(Nc3nc4c(F)cccc4s3)o2)c1	9.94 (active)
CCOC(=O)c1cc2c(nc1N)CC(C)(CC)OC2 (configuration not stated)	-0.0521
CCC1(O)CC(C(=O)OC)=NN1C(=O)c1ccccc1 (configuration not stated)	0.602
CC1(C)CC(=O)c2cnc(NC(=O)CCc3ccccc3)nc2C1	-0.267
C/C(=N\NC(=S)NCc1ccccc1)c1ccc2ccccc2c1	2.12
CCOC(=O)N1CCC(N(C(=O)Nc2ccc(Cl)c(Cl)c2)C(C)CC)CC1 (configuration not stated)	-0.099
Cc1nc(N2CCN(C)CC2)c2sc(=S)n(C)c2n1	0.624
CC1CN(CC(=O)c2c(N)n(Cc3ccccc3)c(=O)n(C)c2=O)CC(C)O1 (configuration not stated)	0.178
CCc1ccc2nc(NC(=O)CSCc3c(C)noc3C)sc2c1	-0.0333
O=C(Nc1nnc(-c2ccccc2Cl)o1)c1nc2ccccc2s1	1.61
COc1cccc(-c2csc(N3CCN(C(=S)Nc4cccc(Cl)c4)CC3)n2)c1	0.143
Clc1ccc(-c2cc(CSc3cccc(Cl)c3)on2)cc1	-0.234
Cc1ccc(S(=O)(=O)Nc2nc3ccccc3s2)cc1	-0.644
O=C(Nc1ccccc1Br)C(=O)N1CCCC1	-0.0281
O=C(N/N=C/C=C/c1ccccc1)c1cccc(Br)c1	0.831
CC(C)(C)C(=O)Nc1ccccc1C(=O)OCC(=O)c1ccc2c(c1)OCCO2	-0.731
COC(=O)c1ccc(/C=N/NC(=O)CC(=O)NCC(C)C)cc1	-0.0626
Cc1cc2cc(OCC(=O)O)ccc2n1C	0.494
COc1ccccc1NC(=S)NC(NC(=O)c1ccco1)C(Cl)(Cl)Cl (configuration not stated)	-0.246
CCc1cc(C(N)=O)c(NC(=O)c2ccc(OC)cc2)s1	3.98 (active)

Structure (SMILES)	z-score
O=C(CN1C(=O)CCS(=O)(=O)c2ccccc21)NCc1ccccc1	0.305
O=C(CCc1ccc(S(=O)(=O)NC2CCCCC2)cc1)N(Cc1ccccc1)Cc1ccccc1	-0.22
O=C1NC(=S)/C(=C\c2ccc(-c3ccccc3Cl)o2)S1	3.83 (active)
O=C(COc1ccc([N+](=O)[O-])cc1)NCCC1=CCCCC1	-0.0621
CC1(C)CC(=O)C/C(=N\NC(=O)Cc2ccccc2)C1	-0.224
CNc1oc(-c2ccco2)nc1C#N	0.498
Cc1ccc(C)c(N2CCN(c3ccc(N4C(=O)COCC4=O)cc3[N+](=O)[O-])CC2)c1	-0.128
CCOC(=O)CC(=O)CSc1nc2c(cc1C#N)CCCCC2	1.09
Cc1noc(C)c1C(=O)N1CCc2ccccc2C1	1.98
COc1ccc(CCNc2oc(COc3ccccc3)nc2C#N)cc1	-0.509
CCN(CC)CCN(Cc1cc2cc(C)ccc2[nH]c1=O)C(=S)NCc1ccco1	0.381
CC(C)C1Cc2c(sc3c2c(=O)n(Cc2ccccc2)c2nncn32)CO1 (configuration not stated)	-3.44 (active)
O=C(N1CCCCC1)N1CCN(C(=O)N(c2ccccc2)c2ccccc2)CC1	3.16 (active)
CC(=O)C1=C(C)NC(SCC(=O)c2ccccc2)=C(C#N)C1c1ccco1 (configuration not stated)	-1.16
COc1ccccc1CC(=O)N(CCC#N)CCC#N	-0.512
CC1CCc2nn(CC(=O)N3CCN(C(=O)c4ccco4)CC3)cc2C1 (configuration not stated)	3.92 (active)
CC1(C)C(C#N)=C(N)OC2=C1C(=O)CCC2	0.297
OC1(c2cccc(F)c2)CCN(Cc2ccncc2)CC1	-0.584
Cc1cccc(CSc2cccc3cccnc23)c1	8.5 (active)
CCOc1ccc(NC(=O)CSc2nnc(CCNC(=O)c3ccc(OC)cc3)n2CC)cc1	-0.0739
